The structures appear in SMILES notation. The whole screen tested about 7,900 compounds, of which about 400 (5.1%) showed an effect of 50% or more. Shown is part of a subset that was picked to be rich in strong results.

Sequence of Parkinson's disease protein 7 (PARK7/DJ1) (Q99497 whole entry, looked up, the tested form may be a part): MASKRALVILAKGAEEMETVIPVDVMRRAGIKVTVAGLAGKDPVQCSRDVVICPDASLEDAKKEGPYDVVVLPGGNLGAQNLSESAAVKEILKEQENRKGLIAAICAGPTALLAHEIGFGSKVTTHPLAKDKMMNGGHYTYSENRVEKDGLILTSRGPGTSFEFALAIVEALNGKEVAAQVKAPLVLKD

For this assay, the target named is Parkinson's disease protein 7 (PARK7/DJ1) (human, UniProt Q99497). Description: primary screen, percent inhibition; read as competition with a fluorescent probe by fluorescence polarization; higher = more effect of the substance. As to conditions: 100 µM. The procedure, abridged:
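Covalent fragments at 100 μM final were incubated 2 h with 0.2 μM PARK7, then 20 nM probe JYQ-107 added for a further 2 h. Fluorescence polarization read at 480/520 nm; relative FP loss versus reference controls gave remaining enzyme activity.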
With `Cn1ncnc1NS(=O)(=O)c1ccc(S(=O)(=O)F)cc1`, the Inhibition % came to 5.71%. `CC1CC(Sc2nncn2-c2ccccc2F)C(=O)O1` (stereo not shown): the Inhibition % turned out to be 0.0122%. As to `O=C(CN1C(=O)CCC1=O)Nc1cccc(Cl)c1`, the Inhibition % is recorded as 7.52%. For `O=C(N[C@H]1CC[C@@H](CS(=O)(=O)F)C1)C1CCOCC1` (racemic), the Inhibition % is recorded as 77.4%.

Regarding `CCCC(=O)NC1CCCN(c2ccc(C#N)nc2)C1` (stereo not shown), the Inhibition % was 5.26%. As for `O=C(CCl)NCC#Cc1cccc(C(F)(F)F)c1`, the Inhibition % is reported as 6.88%. As for `COc1cc(S(=O)(=O)F)c(Cl)cc1C(=O)O`, the Inhibition % stood at 97.8%. Next, `Cc1sc(NC(=O)CCl)c(C)c1C`: 56.3%.

In the case of `O=C(Nc1cccc(S(=O)(=O)F)c1)C1CCCC1`, the Inhibition % is recorded as 99.8%. For `O=C(CCCl)N1CCc2sccc2C1`, the Inhibition % turned out to be 33.2%. The figure for `C=CC(=O)Nc1cnn(C(C)C)c1C1CC1` is 10.5%. `C=CCNC(=O)C(C#N)=Cc1cc(F)ccc1F`: the Inhibition % is 6.92%. Regarding `O=C(CCl)N1CCN(C(=O)CCl)CC1`, the Inhibition % turned out to be 36.5%. Next, `CN(c1ccc(C(=O)CCl)cc1)S(C)(=O)=O`: 94.3%; `O=C1OCCC1N1CCOC(c2nccs2)C1` (stereo not shown): 13.9%. The figure for `O=C(O)Cc1ccc(S(=O)(=O)F)cc1` is 89.7%. Turning to `CC1CCCN(C(=O)C=Cc2cnc3ccccc3n2)C1` (stereo not shown), the Inhibition % amounted to 9.42%.

On to `C=CC(=O)NCCC(=O)N1c2ccccc2CCC1C` (stereo not shown), for which the Inhibition % turned out to be 5.89%. Next, `CCN(CC)CCn1c(S)nc2ccccc2c1=O`: 4.52%; `ClCCc1cscn1`: 5.31%. The figure for `COCC(C)NC(=O)C(C#N)=Cc1occc1C` (stereo not shown) is 5.2%.

Turning to `O=C(CCl)NC1CCCC1`, the Inhibition % was 15.6%. Next, `Cc1cc(NS(=O)(=O)C=Cc2ccccc2)ccn1`: 29.4%.

For the molecule `O=C(CCl)Nc1cc(C(F)(F)F)ccc1-n1cncn1`, the Inhibition % is listed as 32.5%.

As to `Cc1cc(C(=O)Cn2cnc(C#N)n2)c(C)n1C`, the Inhibition % was 18.2%.

For the molecule `O=S(=O)(F)c1ccc(S(=O)(=O)Nc2cccnc2O)cc1`, the Inhibition % turned out to be 8.42%. The figure for `C=CC(=O)NCC1CCCc2ccccc21` (stereo not shown) is 4.88%; for `O=S(=O)(F)CC1CCOCC1` it is 10.5%; for `Cc1ccc(C(=O)CCl)s1` it is 28.1%. `C=CC(=O)NC1CC(NC(=O)C2CCC2)C1` (stereo not shown): the Inhibition % amounted to 7.98%. The figure for `C=CC(=O)N1CC(n2nc(C)nc2C)C1` is 9.38%; for `CC(=O)Nc1ccc(Sc2nccnc2C#N)cc1` it is 18.2%. Turning to `CCn1c(C)cc(C(=O)Cn2cnc(C#N)n2)c1C`, the Inhibition % was determined as 0.239%.

As to `CC(C)(C)OC(=O)N1CCC(B2OC(C)(C)C(C)(C)O2)C1` (stereo not shown), the Inhibition % came out at 1.29%. The figure for `N#CC(=Cc1ccccc1)C(=O)N1CCC(C(N)=O)CC1` is 9.67%; for `CC1(C)OB(c2ccc3c(c2)NC(=O)C3)OC1(C)C` it is 27.3%; for `Cc1cc(B2OC(C)(C)C(C)(C)O2)cc(N)n1` it is 5.05%. The figure for `COc1ccc(C(=O)CCl)c2c1C(=O)CO2` is 64.2%; for `COc1ccccc1NS(=O)(=O)C=Cc1ccccc1` it is 7.7%; for `NS(=O)(=O)c1cccc(NC(=O)Oc2ccccc2)c1` it is 4.87%. Next, `CN(C(=O)C(C#N)=Cc1ccco1)c1ccc(F)cc1`: 8.11%; `COc1ccc(C(=O)CCl)cc1Cl`: 95.9%; `O=S(=O)(F)c1ccc(Nc2ccc(F)cc2)nc1`: 2.34%. For the molecule `Cc1cc(C#N)nc(NC2CCCCCC2)n1`, the Inhibition % is 2.75%. On to `C=CC(=O)Nc1nc2c(s1)COCC2`, for which the Inhibition % is listed as 6.4%. As for `Cc1csc(CC(=O)NNC(=O)CCl)n1.Cl`, the Inhibition % came out at 0.415%. The figure for `NS(=O)(=O)c1cccc(S(=O)(=O)F)c1` is 94.3%; for `C=CC(=O)Nc1cc(S(=O)(=O)N(C)C)ccc1Cl` it is 6.55%. Next, `COc1ccc(C(=O)CCl)cc1`: 3.52%; `C=CC(=O)NC1CCOC2(CCSC2)C1` (stereo not shown): 6.26%. Next, `C=CC(=O)N1CCC(C(=O)NCC(F)(F)F)C1` (stereo not shown): 4.08%; `C=CCNS(=O)(=O)C=Cc1ccccc1`: 7.29%.

For the molecule `C=CC(=O)NCc1ccnc(C)n1`, the Inhibition % is reported as 7.47%. For the molecule `CN(C)C(=O)Oc1ccc2c(c1)OCO2`, the Inhibition % is listed as -4.08%. The figure for `C=CC(=O)NC1CSC1(C)C` (stereo not shown) is 6.84%; for `C=CC(=O)NCC1=CCOCC1` it is 6.41%. Next, `C=CC(=O)Nc1ccc2nc(C3CC3)oc2c1`: 11.6%; `O=C(O)CCNS(=O)(=O)C=Cc1ccccc1`: 6.07%. Next, `Cn1cnc2ccc(S(=O)(=O)F)cc21`: 43.4%. Turning to `C=CC(=O)N1CCC(C)C(OC)C1` (stereo not shown), the Inhibition % was found to be 7.85%.

As for `Cc1ccc(F)c(N(C#N)Cc2nnc(C)o2)c1`, the Inhibition % came out at 69%. Next, `Cn1c(=O)oc2cc(C(=O)CCl)ccc21`: 0.517%.

Consider `Cn1nncc1B1OC(C)(C)C(C)(C)O1`, for which the Inhibition % was determined as 6.79%. The figure for `Cc1cc2[nH]ncc2cc1S(=O)(=O)F` is 97.4%; for `Cc1cc(NS(=O)(=O)C2=CCCCC2)c[nH]c1=O` it is 48.5%; for `O=C(CCl)NNC(=O)c1cccs1` it is 7.74%.

In the case of `C=CC(=O)Nc1cccc(C(=O)O)c1`, the Inhibition % was 4.88%. For `O=C(CCl)Nc1ccc2[nH]c(C(F)(F)F)nc2c1`, the Inhibition % came out at 45%.

`N#Cc1c(-c2ccccc2)nc(S)[nH]c1=O`: the Inhibition % was 13.2%. The figure for `Cc1n[nH]c(S)nc1=O` is 2.15%; for `CC(=O)c1ccc(N2CCN(C(=O)CCl)CC2)c(F)c1` it is 11%; for `O=C(O)C=CC(=O)Nc1ccc2[nH]ncc2c1` it is 77.7%. The figure for `O=C(CCl)Nc1cccc(Br)c1` is 29.1%; for `Cc1ccc(NC(=O)CN(C)C(=O)CCl)cc1` it is 96.5%; for `CN(C(=O)CCl)C1CCCCC1` it is 92.5%. The figure for `O=C(CCl)Nc1cc2ccccc2cc1C(=O)O` is 66.3%; for `Cn1cc(S(=O)(=O)F)c(N)n1` it is 7.95%; for `OB(O)c1ccc(-c2ccccc2)cc1F` it is 24.2%. With `CC(=O)Nc1ccc(OC(=O)N(C)C)cc1`, the Inhibition % is given as 10.8%. With `Cn1ccc(NS(=O)(=O)C=Cc2ccccc2)n1`, the Inhibition % is 11.1%. On to `C=CC(=O)Nc1ccc2c(c1)N(C)CCO2`, for which the Inhibition % is on record as 52.4%. On to `O=S(=O)(F)CCSc1nc2ccccc2o1`, for which the Inhibition % is on record as 70.3%. Next, `COCc1ncsc1C(=O)Nc1cccc(S(=O)(=O)F)c1`: 8.52%; `O=C(C1CCOCC1)N1CCOC(CS(=O)(=O)F)C1` (stereo not shown): 13.3%; `O=C(CCl)N1CCC(Cc2ccccc2)CC1`: 31.1%. Next, `CC(C)c1ccccc1OCC1CO1` (stereo not shown): -4.39%; `Nc1ccc(NC(=O)Oc2ccccc2)cc1`: 11.2%. Next, `C=CC(=O)N(C)CC1COc2ccccc2O1` (stereo not shown): 3.26%.

As to `CC(=O)Nc1ccc(NC2SC(=O)NC2=O)cc1` (stereo not shown), the Inhibition % turned out to be 66.6%. Next, `N#Cc1nc(C2CC2)oc1N1CCN(C(=O)C2CC2)CC1`: 5.36%. Next, `C=CC(=O)Nc1ccc(F)c(F)c1`: 7.82%; `O=C(CCl)NCc1ccc2c(c1)OCO2`: 14%. Take `COCC(C)NS(=O)(=O)C=Cc1ccc(Cl)cc1` (stereo not shown): the Inhibition % is recorded as 13.7%. In the case of `COC(=O)c1ccc(Cl)c(S(=O)(=O)F)c1`, the Inhibition % worked out at 9.08%.

Take `Nc1ccccc1S(=O)(=O)F`: the Inhibition % is recorded as 44.7%. Next, `O=S(=O)(F)c1nc2ccccc2s1`: 12.9%; `CN(CC(=O)Nc1ncc(S(=O)(=O)F)s1)S(C)(=O)=O`: 9.17%; `C=CC(=O)N1CCC(NC(=O)c2oc(C)cc2C)CC1`: 3.91%. In the case of `O=C(CCl)c1cc2c3c(c1)CC(=O)N3CCC2`, the Inhibition % was determined as 21.1%. Next, `OB(O)c1ccc(OCC2CCCCO2)cc1` (stereo not shown): 27.9%; `CC(C)(C)OC(=O)N1CCCC(S(=O)(=O)F)C1` (stereo not shown): 10.7%; `O=[N+]([O-])c1cccc(S(=O)(=O)F)c1`: 99.2%.

As to `Cn1nccc1NS(=O)(=O)c1cccc(S(=O)(=O)F)c1`, the Inhibition % came out at 89.5%. As for `CSc1ccc(NC(=O)CCl)cc1`, the Inhibition % is 86%. With `Cc1nccn1CC1CCCN1c1ccc(C#N)nc1` (stereo not shown), the Inhibition % was 0.293%. Next, `C=CC(=O)N(C)C1C(C)CCCC1C` (stereo not shown): 5.45%. The figure for `N#Cc1nnc(-c2ccccc2)s1` is 11.8%; for `Cc1cccc(C)c1NC(=O)Cn1cnc(C#N)n1` it is 6.38%; for `Cc1cccc2c(=O)[nH]c(C(Cl)=Cc3ccnn3C)nc12` it is 6.42%. `O=C(Nc1cccc(S(=O)(=O)F)c1)c1sccc1OC(F)F`: the Inhibition % is recorded as 93.1%. The figure for `CS(=O)C1(CNC(=O)c2cccc(S(=O)(=O)F)c2)CCC1` (stereo not shown) is 97.3%. On to `O=C(NCc1ccc2c(c1)OCO2)n1ccnc1`, for which the Inhibition % came out at 99.9%. The figure for `CN1C(=O)Cc2cc(C(=O)CCl)ccc21` is 83.4%. For the molecule `COc1ccccc1CNC(=O)n1ccnc1`, the Inhibition % came out at 5.2%.

For the molecule `COc1ccccc1CCNC(=O)CCl`, the Inhibition % amounted to 15.8%. Take `O=C(C1CCOCC1)N1CCC(S(=O)(=O)F)CC1`: the Inhibition % was 30.7%.

`N#Cc1cccc(N2CC(O)CC2c2ccccc2)n1` (stereo not shown): the Inhibition % was determined as 96.9%. As to `CCN1CCN(c2ccc(NC(=O)CCl)cc2)CC1.Cl`, the Inhibition % is listed as 37.8%.

On to `COc1cc(NC(=O)OC(C)(C)C)ccc1B1OC(C)(C)C(C)(C)O1`, for which the Inhibition % stood at 14.5%. The figure for `O=C1CC(Cc2ccccc2)N1` (stereo not shown) is 3.33%; for `CC(C(=O)NC1CC1c1ccccc1)N1C(=O)CCC1=O` (stereo not shown) it is 14.1%; for `CC(C)(C)OC(=O)N[C@@H]1CC[C@H](CS(=O)(=O)F)C1` (racemic) it is 87.2%. As to `CC(C)(C)OC(=O)N1CCOc2cccc(B3OC(C)(C)C(C)(C)O3)c2C1`, the Inhibition % stood at 3.79%.

Turning to `OB(O)C1CCN(Cc2cc(-c3ccccn3)n[nH]2)C1` (stereo not shown), the Inhibition % is given as 29.8%.

The values are drawn from paper PMC9574860, “Chemical Toolkit for PARK7: Potent, Selective, and High-Throughput” (Journal of Medicinal Chemistry, 2022).
